Screening data: PubChem BioAssay, several laboratories
Yeast superoxide – caloric restriction mimetics inhibiting age-related superoxide in yeast | S. cerevisiae aged cells, superoxide DHE fluorescence; hits give low values | superoxide response (% of plate mean), % at 10 µM | 0.18% of 330,000 active | AID 2690;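 active = superoxide response under a set limit, about three screen SD below normal, cut at about 65% in these data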;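 also: yeast aged for seven days with compound at 30 °C before DHE staining; 100% = average MFI of all compound-treated wells on the plate with controls excluded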
MPTP block – permeability transition pore inhibition; 1.4% of 360,000 active; inhibition, % at 10 µM; isolated mouse mitochondria, Ca2+ swelling absorbance, 30 min;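 active = inhibition of 50% or more, scaled per plate between neutral and stimulator controls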;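 also: 0% = DMSO wells given calcium and 100% = 1 mM EGTA wells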
aDG glyco up – alpha-DG glycosylation activation. Pro5-aDG cells, alpha-DG glycosylation AlphaScreen (IIH6); 0% Pro5, 100% B10-LARGE cell signal. activation, % at 10 µM. 0.22% of 360,000 active. AID 624168;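 active = activation of at least 8% versus controls, or a plate z-score of at least 8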;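 also: Pro5 are CHO cells carrying HIG-tagged alpha-DG that lacks glycosylation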
Mot1-301 SUMO – blocks SUMOylation pathway, rescuing yeast Mot1-301 growth; S. cerevisiae Mot1-301 growth rescue, ATP luminescence, 38.5C; percent above DMSO median, 100 means doubled; growth rescue, % at 18.8 µM; 1% of 320,000 active;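 active = every valid replicate shows activation above 250% relative to neutral control wells; inactive = the rest, any valid replicate at or below 250%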;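 also: OY570 slx delta 5 strain wells were the positive control but not used for scaling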
Cardio protect – myocardial damage modulation in H9c2 cells; H9c2 cardiomyocytes, H2O2 injury protection, ATPLite, 2 h; protection from H2O2 cell death, % at 20 µM; 0.63% of 360,000 active; AID 588492;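 active = compounds giving at least 50% protection of heart cells from peroxide-induced death in the single-dose screen, raw or plate-pattern-corrected value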;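 also: 0% = DMSO wells with peroxide and 100% = DMSO wells without peroxide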
FAS-TE inh – blocks the thioesterase domain of human fatty acid synthase; 0.67% of 360,000 active; AID 602261; inhibition, % at 15 µM; P49327; recombinant FAS-TE, OMFH fluorogenic substrate, fluorescence endpoint;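 active = compounds whose normalised, plate-corrected inhibition of enzyme fluorescence in the single-dose primary screen is 50% or more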;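 also: 0% = DMSO with enzyme and 100% = substrate without enzyme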
aDG conf – alpha-DG glycosylation activation, confirmation | shares compounds with aDG glyco up | Pro5-aDG cells, IIH6 AlphaLISA; scaled to LARGE-overexpressing B10 cells as 100% | activation, % at 10 µM (by protocol) | 17% of 600 active | AID 651671;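 active = activation of at least 7% in one or more replicates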;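 also: cells exposed to compound for two days before detection; 0% = DMSO-treated Pro5 cells and 100% = DMSO-treated B10-LARGE cells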
* marks the source's active call; other numbers are inactive results; nt = no result shown. A selection: hits, their analogues and other compounds. The true share with any hit is near 3.8%.

SMILES	Yeast superoxide	MPTP block	aDG glyco up	Mot1-301 SUMO	Cardio protect	FAS-TE inh	aDG conf
COc1ccc(C(C(=O)NCc2ccccc2)N(Cc2ccco2)C(=O)c2snc(C(N)=O)c2N)cc1OC (stereo not given)	89	2	0	9	49	-3	nt
CC(C)[C@H](CO)NC(=O)[C@H]1O[C@@H](n2ccc(=O)[nH]c2=O)[C@H](O)[C@@H]1O	nt	0	0	nt	-2	-8	nt
O=C(Cc1ccccc1)N/N=C/c1ccc([N+](=O)[O-])s1	115	-27	3	-8	6	-4	nt
CCS(=O)(=O)N1CCCC(C(=O)c2ccc(OC)cc2C)C1 (stereo not given)	103	0	25*	-4	-11	-5	0
CC(C)N1CCN(C(=O)c2ccc(OC3CCN(CCc4ccccc4)CC3)cc2)CC1	90	0	1	-17	15	-4	nt
C[C@H]1CN([C@@H](C)CO)C(=O)Cc2cc(NC(=O)CCC(F)(F)F)ccc2O[C@H]1CN(C)Cc1ccc(-c2ccccc2)cc1	103	1	5.7*	33	-2	10	0
CCOC(=O)N1CCN(S(=O)(=O)c2ccc(C(=O)Nc3sc4c(c3C(N)=O)CCN(CC)C4)cc2)CC1	95	-1	86*	0	3	0	0
COc1cc(N=Nc2c(C)n(C)n(-c3ccccc3)c2=O)ccc1N	112	0	0	6	2	-3	nt
C[C@H](CO)N1C[C@H](C)[C@@H](CN(C)S(=O)(=O)c2ccccc2)OCCCC[C@H](C)Oc2ccc(NC(=O)CCC(F)(F)F)cc2C1=O	nt	0	3.4*	nt	-3	-3	0
CCOc1ccc(C(=O)NC(=S)Nc2cccnc2)cc1[N+](=O)[O-]	91	0	1	-9	-3	-4	nt
COC(=O)c1c(NC(=O)CSc2nnc(-c3ccco3)n2C)sc(C)c1C	86	1	6.1*	-19	2	1	0
CN1CCc2c(sc(NC(=O)c3ccc(S(=O)(=O)N4CCCC4)cc3)c2C(N)=O)C1	92	0	14*	-4	10	-22	2
O=C(Cc1ccc(S(=O)(=O)N2CCOCC2)s1)Nc1cc(C(F)(F)F)ccc1N1CCCC1	107	-1	0	-9	-2	22	nt
CCCC1=Nc2cc(C(=O)N3CCC(C(=O)OCC)CC3)ccc2Sc2ccccc21	110	-2	0	-19	7	20	nt
CCN1CCc2c(sc(NC(=O)c3ccc(S(=O)(=O)N4CCCC4)cc3)c2C(=O)NC)C1	96	0	47*	21	-14	-5	0
COc1cc(O)c2c(c1)OC(c1ccc(O)cc1)CC2=O (stereo not given)	100	0	13*	2	-7	8	2
Cc1ccc(NC(=O)CC(C)CC2=NS(=O)(=O)c3ccccc3N2)cc1 (stereo not given)	103	1	0	-19	2	-5	nt
CC(=O)NC1=NN(C(C)=O)C2(CCCC2)S1	97	1	0	-6	2	-2	nt
Cc1ccc(OCC(=O)NN2C(=O)c3ccccc3C2=O)cc1	101	-2	0	19	4	-3	nt
Cc1nc2sccn2c(=O)c1S(=O)(=O)NCc1ccccc1Cl	89	-1	10*	-8	-4	-6	1
COc1ccc(C(=O)OCC(=O)NC2CC2)cc1S(=O)(=O)N(C)Cc1ccccc1	99	-2	0	-6	-6	-6	nt
CCC1CCCCN1C(=O)CN1C(=O)c2ccccc2S1(=O)=O (stereo not given)	95	0	3.3*	-8	1	-9	0
CN1CC(=O)N(CC(=O)Nc2ccc(Cl)c(C(F)(F)F)c2)C1=O	90	-1	5.9*	3	-1	5	1
O=C(/C=C/c1ccco1)Nc1ccc(-c2nc3ccccc3[nH]2)cc1	117	2	5.0*	-12	17	-3	-1
Cc1cc(C)cc(N=Cc2[nH]c3ccc(Br)c(Cl)c3c2O)c1	97	0	5.9*	-14	-14	-27	-1
SMILES	Yeast superoxide	MPTP block	aDG glyco up	Mot1-301 SUMO	Cardio protect	FAS-TE inh	aDG conf
O=C(CSCc1cccc(Br)c1)NC1CC1	90	-1	5.3*	16	10	-4	0
COC(=O)C1(Cc2ccccc2)NC(c2ccc(F)cc2)C2C(=O)N(C)C(=O)C21 (stereo not given)	98	-2	0	-5	5	1	nt
c1ccc2cc(-c3cc4ccccn4c3)ccc2c1	101	1	5.2*	11	-7	2	0
Cc1cc(C)cc(N=C2NC(=O)CS2)c1	99	-1	0	-2	10	-7	nt
O=C(Nc1nnc(COc2ccc(F)cc2)s1)Nc1ccccc1F	104	7	0	9	-3	-1	nt
CCOC(=O)c1c(-c2ccccc2)oc2ccc(OC(C)C(=O)O)cc12 (stereo not given)	95	1	0	666	-5	1	nt
COc1ccccc1Cc1c(-c2ccc(C#N)cc2)nc2c3ccccc3ccn12	nt	1	8.9*	nt	5	4	3
Cc1ccc(C)c(N2CCN(CCCNC(=O)Cn3cccc3C(=O)c3ccccc3)CC2)c1	121	-2	10*	5	-3	5	3
Cc1nn(C)c(C)c1/C=C/C(=O)c1ccc(Cl)cc1Cl	87	12	8.4*	nt	-33	-3	2
CN1CCN(c2ccc(S(=O)(=O)N3CCCCC3)cc2NC(=O)/C=C/c2ccc(OC(F)F)cc2)CC1	90	-1	7.5*	17	13	6	17*
COc1ccc2sc(/C=C/c3ccccc3O)[n+](C)c2c1	nt	6	11*	nt	-8	-8	1
Oc1ccc(C[C@H]2CNC(=S)N2CC2CCCN2C[C@H](Cc2ccc(O)cc2)N2C[C@H](Cc3ccccc3)N(CC3CCCCC3)C2=S)cc1 (stereo not given in full)	nt	0	8.9*	nt	-14	-104	4
Cc1cccc(C(=O)NC(=S)NNC(=O)Cc2ccccc2)c1	129	28	0	-20	24	-13	nt
COc1ccccc1CNS(=O)(=O)CCNC1CC1	nt	2	0	nt	0	-12	nt
CCOC(=O)c1c(C)[nH]c(C(=O)CSc2ccccc2)c1C	102	-6	0	6	-26	2	nt
CCCn1c(=O)[nH]c(=O)c2c1nc(-c1ccc(C#N)cc1)n2CCOC	101	1	0	4	2	-3	nt
COc1ccc(-c2cc(-c3ccc(F)cc3)nc(N3CCN(C)CC3)n2)cc1	79	-7	15*	14	-23	22	0
O=C(Nc1ccc(F)c(Cl)c1)C1Cc2c(-c3ccc4c(c3)OCO4)ccnc2O1 (stereo not given)	nt	1	0	nt	-6	25	nt
CC(C)(C)c1ccc(-c2cc(N)n[nH]2)cc1	81	0	9.7*	4	-15	-7	0
